# Source: PubChem BioAssay (several laboratories)
# An excerpt weighted towards active compounds, which were near 1.9% of everything screened.
# S1P3 antag = S1P3 (human) receptor antagonism; Q99500; CHO S1P3 NFAT-BLA reporter, FRET fluorescence, antagonist mode; inhibition, % at 4.98 µM; hit rate 0.27% among 170,000;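 active means inhibition above the plate cutoff, the mean inhibition of test wells on that plate plus 3 SD, cut at about 28% in these data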;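 further: cells challenged with S1P at its EC80 of 0.8 µM; blue over green emission ratio from cleaved BLA substrate after 4 h stimulation; 0% = S1P-stimulated wells and 100% = unstimulated DMSO-only wells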
# Target sequence (Q99500 whole entry, looked up): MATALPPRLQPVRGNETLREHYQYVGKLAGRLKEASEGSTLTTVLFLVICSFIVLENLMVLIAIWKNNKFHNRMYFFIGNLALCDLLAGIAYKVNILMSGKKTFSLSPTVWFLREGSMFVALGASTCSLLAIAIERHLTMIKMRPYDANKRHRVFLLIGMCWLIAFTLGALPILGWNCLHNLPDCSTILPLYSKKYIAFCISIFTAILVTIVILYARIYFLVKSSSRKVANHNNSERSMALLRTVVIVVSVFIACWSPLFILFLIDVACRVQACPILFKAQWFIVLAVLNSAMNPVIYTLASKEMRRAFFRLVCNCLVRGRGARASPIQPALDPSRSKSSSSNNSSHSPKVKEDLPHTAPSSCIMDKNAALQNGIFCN
# S1P4 agonist = activates the human S1P4 receptor; O95977; S1P4-expressing cell line, agonist reporter assay; activation, % at 4.98 µM; hit rate 0.35% among 220,000; AID 1509; in the data active means activation above about 11%;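 further: 0% = DMSO vehicle and 100% = reference agonist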
# S1P4 antag = antagonists of human S1P4 receptor; O95977; S1P4-expressing cells, antagonist mode, reporter read-out; inhibition, % at 4.98 µM; hit rate 0.26% among 220,000; AID 1510; in the data active means inhibition above about 29%;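 further: 0% = wells stimulated with agonist and 100% = vehicle wells without agonist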
# EP2 antag = EP2 receptor (human) inhibition; C6 glioma cells expressing human EP2, cAMP TR-FRET; cells stimulated with saturating PGE2; hit rate 0.52% among 260,000; inhibition, % at 25 µM;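 active means percent inhibition above 40 after rounding to a whole number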;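 further: rat C6 glioma host cells with rolipram phosphodiesterase inhibitor present; the protocol text gives 20 µM as final concentration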
# Pf gametocyte = kills late stage P. falciparum gametocytes | hit rate 0.065% among 150,000 | P. falciparum stage V gametocytes, ATP luminescence, 24 h | inhibition, % at 10.9 µM;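 active means inhibition above the mean plus 3 SD of compounds within the control limits, set per campaign, cut at about 38% in these data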;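 further: 0% = DMSO wells and 100% = medium only without gametocytes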
# EP2 mod = modulators of human EP2 prostaglandin E2 receptor; P43116; EP2-expressing cells, cAMP HTRF FRET, PGE2 co-stimulation; induction, % at 25 µM; hit rate 0.83% among 260,000;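 active means compounds whose cAMP rise, as percent of the full-agonist control response, exceeds 60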;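 further: rat C6 glioma line stably carrying human EP2 under a CMV promoter; the protocol text gives 20 µM as final concentration; 100% = response of wells given 1 µM PGE2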
# EP2 confirm = human EP2 receptor cAMP induction, negative in counter-screens. shares compounds with EP2 mod. hit rate 47% among 1,300. AID 1080. calls only at 20 µM (by protocol). C6 glioma EP2 cells, cAMP HTRF induction; plus low (about EC15) PGE2 agonist;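 active means cAMP induction above 50% in the main assay while under 30% in all four parallel counter assays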;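 further: rat C6 glioma cells stably expressing human EP2 receptor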
# * = called active by the depositor; i = inactive; nt = no result given; + = active, no number; ! = not confirmed by another sample.
SMILES,S1P3 antag,S1P4 agonist,S1P4 antag,EP2 antag,Pf gametocyte,EP2 mod,EP2 confirm
O=C(Nc1nc2c(s1)CCc1ccccc1-2)c1cccs1,nt,4.4,3.9,16.0,nt,-46.8,nt
Cc1ccsc1-c1n[nH]c(=S)n1C1CCCCC1,-8.2,0.4,-3.3,6.0,-19.6,62.9*,i
COC(=O)c1c(NC(=O)Cc2cccs2)sc(C)c1C,-3.1,0.1,-13.6,5.7,nt,55.9,i
CCCn1cnc2sc3c(c2c1=O)CCCC3,nt,nt,nt,26.4,nt,-18.0,nt
Cc1nc(C)n(C(C)CC(=O)NC(C)Cn2nc3c(C)cc4ccccc4n3c2=O)n1 (stereo not drawn),nt,nt,nt,5.1,nt,-9.3,nt
O=c1n(Cc2ccccc2F)c2ccccc2n1Cc1ccccc1F,nt,0.7,-10.8,18.0,nt,77.5*,+
CCN(c1ccccc1)S(=O)(=O)c1ccc(Cl)nc1,-16.4,0.5,-17.0,16.1,-29.8,26.2,nt
COc1ccc(-n2c(COc3cccc4ccccc34)nnc2SCC(=O)NCc2ccco2)cc1,nt,-2.6,4.5,11.6,-13.4,65.9*,i
FC(F)(F)c1cc(-c2ccccc2)nc(N2CCOCC2)n1,nt,3.1,1.9,9.6,-14.3,65.1*,i
Cc1cc(C(F)F)nc(SCCCNC(=O)/C=C/c2ccc([N+](=O)[O-])o2)n1,nt,nt,nt,13.3,nt,-132.2,nt
COc1ccc(C2=Nn3c(nnc3-c3ccccc3)SC2)cc1OC,nt,-0.5,-24.8,2.0,-23.5,69.6*,i
CCC(c1nnnn1C(C)(C)C)N(Cc1ccccc1)Cc1cc2cc3c(cc2[nH]c1=O)OCO3 (stereo not drawn),nt,nt,nt,12.0,nt,45.6,nt
CCSc1ccccc1C(=O)Nc1ccc([N+](=O)[O-])cc1OC,-8.8,0.0,4.4,-0.1,-7.1,65.6*,i
CCOC(=O)C(C)Sc1ncc(OC)c(Sc2ccc(Cl)cc2)n1 (stereo not drawn),nt,1.1,-2.3,2.3,-29.8,67.7*,+
CC(=O)OC[C@@]1(O)C[C@@]23CCC4c5ccoc5CC[C@]4(C)C2CC[C@@H]1C3 (stereo partly drawn),nt,nt,nt,8.9,nt,68.5*,i
Cc1ccccc1NC1=C(C(=O)c2ccccc2)N(C)S(=O)(=O)c2ccccc21,nt,0.6,6.0,11.7,nt,78.3*,+
O=C(Nc1cccc2ccccc12)C(=O)c1c[nH]c2ccccc12,nt,nt,nt,38.3,nt,-137.5,nt
COc1cc(CN2CCC(C(=O)N3CCN(c4ccccc4F)CC3)CC2)cc(OC)c1OC,8.0,1.9,-9.6,10.4,13.3,78.7*,i
Cc1ccc(NC(=O)C(OC(=O)c2ccc(O)cc2)c2ccccc2)cc1Cl (stereo not drawn),2.1,1.6,-20.0,14.8,nt,-4.8,nt
CC1=CC(C)(C)N(S(=O)(=O)c2ccc(F)cc2)c2ccc(C)cc21,nt,1.8,4.1,15.9,nt,72.4*,+
COc1ccccc1CCNC(=O)Cn1nc(C)n2c(cc3sccc32)c1=O,nt,nt,nt,nt,nt,-4.4,nt
c1ccc(-c2nnc(CNCc3cccs3)o2)cc1,nt,nt,nt,12.8,nt,-17.9,nt
O=C(O)c1ccc(-c2nc(-c3cccc(C(F)(F)F)c3)cs2)cc1,-26.9,-1.1,5.6,7.3,2.7,69.9*,+
CC(C)(C)c1nc2ccccc2c(=O)[nH]1,nt,nt,nt,13.1,nt,-28.3,nt
Cc1ccc(S(=O)(=O)c2ccc(Oc3cccc(C)c3)cc2)cc1,nt,-1.4,-8.6,7.7,nt,77.7*,i
SMILES,S1P3 antag,S1P4 agonist,S1P4 antag,EP2 antag,Pf gametocyte,EP2 mod,EP2 confirm
Cc1ccc(S(=O)(=O)n2c3ccc(Cl)cc3c3nc(C)sc32)cc1,-3.1,-0.4,-2.1,3.5,-30.4,89.9*,+
COc1ccc(N2CCN(c3nc4c(c(=O)n(C)c(=O)n4C)n3Cc3ccccc3)CC2)cc1,-17.7,-0.6,-2.0,-0.6,nt,69.1*,i
CCOC(=O)c1c(NC(=O)CSc2nnc(C)s2)sc2c1CCC(C)C2 (stereo not drawn),nt,-0.3,-7.4,7.5,13.8,53.0,i
O=C(CCC(=O)N1CCN(S(=O)(=O)c2ccc3ccccc3c2)CC1)Nc1cc(Cl)cc(Cl)c1,-2.2,0.1,-8.2,4.6,-22.2,-22.8,nt
c1cncc(CSc2nnc(-c3cccnc3)n2Cc2ccco2)c1,-27.1,0.2,-1.5,2.5,-1.4,-22.4,nt
Cc1ccc(S(=O)(=O)Nc2ccc(Cl)cc2C(=O)c2ccc(F)cc2)cc1,-2.1,0.5,-21.8,20.1,17.0,67.0*,i
COc1ccc(Oc2nc3c(c(=O)n(C)c(=O)n3C)n2Cc2ccccc2)cc1,nt,2.5,-10.9,13.7,2.3,15.8,nt
CCCC(=O)O[C@H]1C[C@@H](C)N(C(=O)c2ccccc2)c2ccc(C)cc21,nt,1.1,-11.5,5.8,-11.8,76.2*,i
COc1ccccc1OCCCC(=O)Nc1nnc(C(C)C)s1,nt,nt,nt,22.4,nt,-26.7,nt
N#C/C(=C/c1ccncc1)c1nc2ccccc2s1,-14.7,1.3,8.3,9.1,8.0,-96.9,nt
COc1ccc(CN(Cc2ccc3c(c2)OCO3)CC(C)O)c2c(OC)cccc12 (stereo not drawn),nt,nt,nt,1.5,nt,-18.7,nt
COc1ccccc1NC1SC(=O)NC1=O (stereo not drawn),nt,nt,nt,9.3,nt,-1.6,nt
COc1ccc2c(c1)C(C)=CC(C)(C)N2S(=O)(=O)c1ccc(Br)cc1,14.8,2.5,-3.6,5.7,-18.0,68.8*,+
CSc1ccccc1NC(=O)CN(C)Cc1cccc(Cl)c1,-11.0,0.2,8.0,6.1,-2.4,66.2*,+
CCCOc1ccccc1Cn1c(=O)oc2ccc(C)cc21,nt,-0.1,3.5,4.1,nt,83.9*,+
Cc1ccc2[nH]c(=O)c(CN(CCCN3CCOCC3)Cc3nnnn3C3CCCCC3)cc2c1,nt,nt,nt,9.3,nt,4.4,nt
COc1ccc(C2=Nn3c(nnc3C3CCCCC3)SC2)cc1OC,nt,0.2,3.9,4.6,2.4,77.3*,+
CC1=CC(C)(C)N(C(=O)c2ccccc2)c2ccccc21,17.7,-1.0,4.5,4.2,-36.1,71.8*,i
Cc1cc(C(=O)NCC(c2ccco2)N(C)C)no1 (stereo not drawn),nt,0.0,12.8,1.3,3.0,71.0*,i
COc1ccc(C(=O)c2ccccc2)c(O)c1,5.2,0.4,-9.5,3.0,17.9,41.0,+
O=C(CN1CCCCCC1)Nc1ccccc1Oc1ccccc1,-6.9,-2.9,0.7,9.1,4.2,70.0*,+
COc1ccc(NC(=O)c2ccc(Cl)c(S(=O)(=O)N3CCOCC3)c2)cc1Cl,nt,nt,nt,15.2,nt,-99.2,nt
C[C@H](CN(C)C)C(=O)c1ccccc1C(=O)O,nt,nt,nt,8.4,nt,50.8,i
CC(C)CCn1c(Oc2ccc(Cl)cc2)nc2c1c(=O)n(C)c(=O)n2C,nt,0.9,-2.3,-0.8,nt,72.9*,+
